Source: the supplement of paper PMC11732987, “Enantioselective OTUD7B fragment discovery through chemoproteomics screening and high-throughput optimisation” (Communications Chemistry, 2025)

What was measured:
Test in all cases: log2 ratio of Biotin-Ahx-Ub-VS probe labelling (fragment/DMSO); higher = less target engagement (more negative = stronger competition), active = hit call of the paper (q ≤ 0.05, log2 ratio ≤ -1)
Details in all cases: compound concentration: 200 uM; treatment time: 3 h
USP19 = biological target: T1, USP19 (UniProt O94966)
T1 sequence (whole entry): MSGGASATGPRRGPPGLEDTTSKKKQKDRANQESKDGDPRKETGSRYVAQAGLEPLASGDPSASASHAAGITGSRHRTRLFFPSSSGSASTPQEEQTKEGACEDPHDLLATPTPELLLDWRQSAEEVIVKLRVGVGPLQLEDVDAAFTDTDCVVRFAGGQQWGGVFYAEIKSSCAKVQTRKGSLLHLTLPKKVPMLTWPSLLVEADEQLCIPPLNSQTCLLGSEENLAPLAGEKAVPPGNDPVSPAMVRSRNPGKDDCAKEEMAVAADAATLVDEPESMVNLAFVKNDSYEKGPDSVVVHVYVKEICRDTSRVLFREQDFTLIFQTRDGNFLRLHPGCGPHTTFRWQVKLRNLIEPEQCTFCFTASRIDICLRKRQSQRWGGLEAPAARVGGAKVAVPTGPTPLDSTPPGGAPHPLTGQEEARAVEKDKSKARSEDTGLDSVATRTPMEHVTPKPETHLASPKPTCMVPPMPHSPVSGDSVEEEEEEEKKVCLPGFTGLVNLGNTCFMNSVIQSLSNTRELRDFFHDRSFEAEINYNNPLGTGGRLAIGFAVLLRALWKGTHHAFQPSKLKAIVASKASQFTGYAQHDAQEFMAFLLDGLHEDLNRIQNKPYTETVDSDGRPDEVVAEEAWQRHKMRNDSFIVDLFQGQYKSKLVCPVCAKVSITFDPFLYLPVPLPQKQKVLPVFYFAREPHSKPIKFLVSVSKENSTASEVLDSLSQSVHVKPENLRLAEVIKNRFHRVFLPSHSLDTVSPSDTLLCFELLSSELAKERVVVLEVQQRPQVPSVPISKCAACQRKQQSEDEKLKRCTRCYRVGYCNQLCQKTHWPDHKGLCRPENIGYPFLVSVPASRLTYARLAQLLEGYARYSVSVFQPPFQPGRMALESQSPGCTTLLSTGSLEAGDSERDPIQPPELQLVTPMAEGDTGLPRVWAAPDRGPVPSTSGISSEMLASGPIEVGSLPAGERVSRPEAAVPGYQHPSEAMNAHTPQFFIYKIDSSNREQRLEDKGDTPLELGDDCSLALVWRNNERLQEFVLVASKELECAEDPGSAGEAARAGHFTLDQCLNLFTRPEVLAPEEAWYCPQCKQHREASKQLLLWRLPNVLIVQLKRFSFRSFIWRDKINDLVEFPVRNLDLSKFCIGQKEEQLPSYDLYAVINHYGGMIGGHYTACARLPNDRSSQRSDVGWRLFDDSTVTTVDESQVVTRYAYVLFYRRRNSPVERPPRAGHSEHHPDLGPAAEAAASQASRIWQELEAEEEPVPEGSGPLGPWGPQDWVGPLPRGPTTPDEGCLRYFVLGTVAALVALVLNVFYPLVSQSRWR
Procedure, shortened: (§1)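 HEK293T lysate, 495 µg per sample in Tris/CHAPS/IGEPAL buffer with protease inhibitors, was treated in triplicate with fragment at 200 µM or vehicle for 3 h and then with Biotin-Ahx-Ub-VS at 0.5 µM final for 1 h. Labelled DUBs were NeutrAvidin-enriched, digested with LysC and trypsin, and run by diaPASEF LC-MS/MS. Spectronaut label-free quantities were global-median-normalised, and values are average log2 fragment/vehicle ratios by unpaired t-test on proteins with ≥2 unique peptides.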

USP22 = biological target: T2, USP22 (UniProt Q9UPT9)
T2 sequence (whole entry): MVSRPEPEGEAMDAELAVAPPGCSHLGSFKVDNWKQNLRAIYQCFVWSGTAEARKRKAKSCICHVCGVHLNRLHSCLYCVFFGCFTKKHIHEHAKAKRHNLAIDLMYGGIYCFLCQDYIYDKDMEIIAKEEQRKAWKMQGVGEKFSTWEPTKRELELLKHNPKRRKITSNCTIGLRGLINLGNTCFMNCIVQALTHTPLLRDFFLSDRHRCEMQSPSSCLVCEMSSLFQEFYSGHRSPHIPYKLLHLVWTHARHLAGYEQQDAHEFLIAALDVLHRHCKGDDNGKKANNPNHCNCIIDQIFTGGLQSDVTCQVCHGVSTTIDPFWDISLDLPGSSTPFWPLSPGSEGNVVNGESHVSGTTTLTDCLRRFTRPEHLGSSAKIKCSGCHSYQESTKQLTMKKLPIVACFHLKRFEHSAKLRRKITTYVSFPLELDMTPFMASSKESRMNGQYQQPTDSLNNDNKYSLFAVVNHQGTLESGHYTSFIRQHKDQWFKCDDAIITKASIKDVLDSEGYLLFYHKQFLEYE
Procedure, shortened: as §1

USP24 = USP24 (UniProt Q9UPU5)
Chain of USP24 (Q9UPU5 whole entry): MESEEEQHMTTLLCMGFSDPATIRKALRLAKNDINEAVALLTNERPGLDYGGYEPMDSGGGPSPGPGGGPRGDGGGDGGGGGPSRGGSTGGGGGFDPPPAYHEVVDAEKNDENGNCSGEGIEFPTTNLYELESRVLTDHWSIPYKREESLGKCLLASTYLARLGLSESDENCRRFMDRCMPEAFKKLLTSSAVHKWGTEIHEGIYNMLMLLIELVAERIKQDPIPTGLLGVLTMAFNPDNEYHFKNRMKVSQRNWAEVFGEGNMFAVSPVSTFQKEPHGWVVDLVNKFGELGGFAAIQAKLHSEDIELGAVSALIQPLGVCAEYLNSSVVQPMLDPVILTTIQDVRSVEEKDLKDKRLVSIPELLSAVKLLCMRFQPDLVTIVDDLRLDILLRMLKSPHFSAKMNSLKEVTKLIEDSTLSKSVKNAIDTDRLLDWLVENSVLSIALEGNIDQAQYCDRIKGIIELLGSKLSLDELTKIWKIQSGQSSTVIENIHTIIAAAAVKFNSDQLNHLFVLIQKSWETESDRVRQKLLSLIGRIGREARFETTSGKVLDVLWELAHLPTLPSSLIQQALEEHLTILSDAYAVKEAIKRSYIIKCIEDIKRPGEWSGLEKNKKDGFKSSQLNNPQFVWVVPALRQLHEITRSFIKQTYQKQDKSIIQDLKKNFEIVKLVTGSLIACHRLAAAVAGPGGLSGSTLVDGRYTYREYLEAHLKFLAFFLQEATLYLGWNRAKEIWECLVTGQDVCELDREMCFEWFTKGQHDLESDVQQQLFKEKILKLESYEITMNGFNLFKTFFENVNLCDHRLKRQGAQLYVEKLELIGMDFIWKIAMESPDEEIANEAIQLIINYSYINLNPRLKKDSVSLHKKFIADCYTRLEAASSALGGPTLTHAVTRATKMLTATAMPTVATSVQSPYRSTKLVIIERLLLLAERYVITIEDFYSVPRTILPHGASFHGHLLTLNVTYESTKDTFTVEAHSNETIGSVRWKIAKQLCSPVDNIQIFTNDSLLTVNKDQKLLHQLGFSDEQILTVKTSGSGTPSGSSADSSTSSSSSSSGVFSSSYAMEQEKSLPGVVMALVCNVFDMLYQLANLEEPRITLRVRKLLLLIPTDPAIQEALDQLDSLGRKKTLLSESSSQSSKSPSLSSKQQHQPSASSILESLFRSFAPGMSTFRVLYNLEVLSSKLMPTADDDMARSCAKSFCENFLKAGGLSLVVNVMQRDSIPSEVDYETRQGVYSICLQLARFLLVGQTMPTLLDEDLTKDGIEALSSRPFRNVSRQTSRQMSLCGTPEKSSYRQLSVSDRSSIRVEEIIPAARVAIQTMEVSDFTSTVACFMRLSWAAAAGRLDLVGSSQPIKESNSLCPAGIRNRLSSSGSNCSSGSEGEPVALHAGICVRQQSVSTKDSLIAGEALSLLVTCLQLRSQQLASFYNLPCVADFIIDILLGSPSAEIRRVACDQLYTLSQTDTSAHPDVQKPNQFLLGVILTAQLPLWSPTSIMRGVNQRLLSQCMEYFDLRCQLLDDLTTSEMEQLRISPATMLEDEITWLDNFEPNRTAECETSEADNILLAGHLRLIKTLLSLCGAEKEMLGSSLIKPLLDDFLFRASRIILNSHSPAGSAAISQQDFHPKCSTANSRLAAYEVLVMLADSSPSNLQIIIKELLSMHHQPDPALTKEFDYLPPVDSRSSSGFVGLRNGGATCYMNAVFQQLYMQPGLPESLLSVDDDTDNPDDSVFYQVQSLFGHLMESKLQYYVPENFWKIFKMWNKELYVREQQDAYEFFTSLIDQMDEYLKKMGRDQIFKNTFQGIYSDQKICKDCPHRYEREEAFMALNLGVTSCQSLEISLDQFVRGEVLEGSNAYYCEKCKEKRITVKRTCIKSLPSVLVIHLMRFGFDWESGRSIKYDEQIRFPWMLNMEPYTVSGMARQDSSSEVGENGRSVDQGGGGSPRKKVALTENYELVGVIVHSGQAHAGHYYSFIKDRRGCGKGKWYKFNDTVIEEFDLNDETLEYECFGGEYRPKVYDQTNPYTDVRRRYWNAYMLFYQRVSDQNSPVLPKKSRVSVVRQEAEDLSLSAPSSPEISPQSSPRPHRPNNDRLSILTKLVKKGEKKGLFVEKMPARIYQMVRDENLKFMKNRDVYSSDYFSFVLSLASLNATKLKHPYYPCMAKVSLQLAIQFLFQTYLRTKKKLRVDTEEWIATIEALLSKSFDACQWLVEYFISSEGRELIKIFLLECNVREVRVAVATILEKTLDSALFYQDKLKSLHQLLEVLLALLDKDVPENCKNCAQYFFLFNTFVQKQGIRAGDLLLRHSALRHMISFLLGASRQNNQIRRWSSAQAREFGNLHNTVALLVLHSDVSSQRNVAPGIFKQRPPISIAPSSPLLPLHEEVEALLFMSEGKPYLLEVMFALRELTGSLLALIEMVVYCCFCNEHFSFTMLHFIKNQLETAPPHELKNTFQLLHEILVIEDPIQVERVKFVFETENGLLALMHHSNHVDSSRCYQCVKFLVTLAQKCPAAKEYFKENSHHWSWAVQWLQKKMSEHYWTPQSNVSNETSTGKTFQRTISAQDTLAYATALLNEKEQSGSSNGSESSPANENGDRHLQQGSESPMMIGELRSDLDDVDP
Procedure, shortened: as §1

USP25 = biological target: T3, USP25 (UniProt Q9UHP3)
T3 sequence (whole entry): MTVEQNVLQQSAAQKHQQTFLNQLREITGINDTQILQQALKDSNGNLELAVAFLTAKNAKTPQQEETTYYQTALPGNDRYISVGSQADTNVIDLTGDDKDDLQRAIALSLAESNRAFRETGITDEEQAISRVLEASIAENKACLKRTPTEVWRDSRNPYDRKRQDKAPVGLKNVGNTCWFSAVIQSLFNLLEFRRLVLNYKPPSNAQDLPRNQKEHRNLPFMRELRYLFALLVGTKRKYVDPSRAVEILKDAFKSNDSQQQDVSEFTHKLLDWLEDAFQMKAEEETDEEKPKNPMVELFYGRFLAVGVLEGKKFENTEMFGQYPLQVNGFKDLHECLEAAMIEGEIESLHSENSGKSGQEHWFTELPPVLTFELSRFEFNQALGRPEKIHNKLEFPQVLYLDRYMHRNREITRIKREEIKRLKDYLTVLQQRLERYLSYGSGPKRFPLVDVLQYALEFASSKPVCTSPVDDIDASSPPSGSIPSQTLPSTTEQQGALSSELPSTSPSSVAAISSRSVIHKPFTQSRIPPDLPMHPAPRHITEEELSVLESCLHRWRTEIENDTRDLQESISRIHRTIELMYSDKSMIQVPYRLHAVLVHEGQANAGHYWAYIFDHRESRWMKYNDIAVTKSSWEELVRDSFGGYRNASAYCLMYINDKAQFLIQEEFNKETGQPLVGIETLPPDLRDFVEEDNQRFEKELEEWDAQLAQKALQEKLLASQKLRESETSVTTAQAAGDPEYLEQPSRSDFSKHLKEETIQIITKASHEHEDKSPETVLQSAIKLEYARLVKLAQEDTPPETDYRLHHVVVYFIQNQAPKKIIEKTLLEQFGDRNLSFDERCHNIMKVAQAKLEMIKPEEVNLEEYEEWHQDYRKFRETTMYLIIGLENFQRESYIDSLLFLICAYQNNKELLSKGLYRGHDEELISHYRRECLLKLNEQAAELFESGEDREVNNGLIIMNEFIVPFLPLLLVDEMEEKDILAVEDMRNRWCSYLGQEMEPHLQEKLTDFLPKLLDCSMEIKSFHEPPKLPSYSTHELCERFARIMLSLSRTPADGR
Procedure, shortened: as §1

USP28 = biological target: T4, USP28 (UniProt Q96RU2)
T4 sequence (whole entry): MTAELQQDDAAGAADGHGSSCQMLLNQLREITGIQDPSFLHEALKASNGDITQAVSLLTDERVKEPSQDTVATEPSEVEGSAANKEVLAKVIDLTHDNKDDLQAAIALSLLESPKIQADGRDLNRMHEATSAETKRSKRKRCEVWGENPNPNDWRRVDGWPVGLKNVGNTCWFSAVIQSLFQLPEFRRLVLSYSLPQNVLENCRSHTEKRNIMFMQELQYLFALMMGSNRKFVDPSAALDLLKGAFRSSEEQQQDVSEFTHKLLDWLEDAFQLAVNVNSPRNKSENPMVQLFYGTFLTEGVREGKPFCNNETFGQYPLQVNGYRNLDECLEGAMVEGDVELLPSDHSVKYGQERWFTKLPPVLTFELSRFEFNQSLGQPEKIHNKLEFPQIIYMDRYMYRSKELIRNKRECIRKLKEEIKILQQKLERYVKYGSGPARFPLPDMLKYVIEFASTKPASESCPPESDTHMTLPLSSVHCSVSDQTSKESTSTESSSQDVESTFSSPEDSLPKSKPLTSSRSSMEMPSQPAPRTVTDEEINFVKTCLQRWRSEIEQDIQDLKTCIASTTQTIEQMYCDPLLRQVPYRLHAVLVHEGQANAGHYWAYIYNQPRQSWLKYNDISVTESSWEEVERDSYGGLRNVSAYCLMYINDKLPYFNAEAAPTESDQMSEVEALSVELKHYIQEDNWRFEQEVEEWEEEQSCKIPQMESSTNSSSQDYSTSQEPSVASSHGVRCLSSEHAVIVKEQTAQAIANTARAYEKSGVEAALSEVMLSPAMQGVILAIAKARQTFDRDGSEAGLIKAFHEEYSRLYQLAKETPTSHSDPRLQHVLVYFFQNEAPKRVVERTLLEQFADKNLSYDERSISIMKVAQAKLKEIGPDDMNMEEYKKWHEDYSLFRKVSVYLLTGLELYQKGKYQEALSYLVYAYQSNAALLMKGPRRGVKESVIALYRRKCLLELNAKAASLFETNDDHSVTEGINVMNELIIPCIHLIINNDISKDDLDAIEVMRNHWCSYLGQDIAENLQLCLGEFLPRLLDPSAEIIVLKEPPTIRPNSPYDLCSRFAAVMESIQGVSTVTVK
Procedure, shortened: as §1

Measured: log2 ratio of Biotin-Ahx-Ub-VS probe labelling

O=C(CCl)NCCc1ccc(F)cc1
inactive: USP19 -0.131 | USP22 0.0853 | USP24 -0.0496 | USP25 -0.326 | USP28 -0.328
